Reference: PubChem BioAssay (Tox21)
Inconclusive results are not listed. Values without a mark were called inactive. Calls come from the whole dose curve; as a rule, active = well fitted cell-killing curve with a large enough effect in the repeat runs (not every such curve was filed as active); inconclusive = weak or mixed curves, or effect the other way; inactive = no such curve, though single readings can be large or run the other way.

Assay: qHTS assay to identify small molecule antagonists of the farnesoid-X-receptor (FXR) signaling pathway - cell viability counter screen (AID 743221); note: nearly all actives have a fitted effect of over 50% in size
Conditions: FXR-bla HEK293T viability, CellTiter-Glo luminescence, 16 h; series mostly up to 62.6 µM; activity change, negative = cytotoxicity: at the top concentration
Excerpt: National Center for Advancing Translational Sciences [NCATS]
NIH Chemical Genomics Center [NCGC]
U.S. Environmental Protection Agency [EPA]
National Institutes of Environmental Health Sciences [NIEHS]
National Toxicology Program [NTP]
U.S. Food and Drug Administration [FDA]
The farnesoid-X-receptor (FXR), a nuclear hormone receptor, is highly expressed in liver, intestine, kidney and adrenal cortex. Natural ligands of FXR are the bile acids (Cholic acid, Chenodeoxy cholic acid etc). FXR is an important regulator of diverse metabolic pathways, including the bile acid homeostasis, lipid and glucose metabolisms. FXR regulates the expression of target genes by binding either as a monomer or as a heterodimer with the retinoid X receptor (RXR). Numerous studies have reported that FXR exerts protective function during cholestasis, diabetes, liver regeneration, and cancer. To identify compounds that inhibit FXR signaling, GeneBLAzer FXR-UAS-bla HEK 293T cell line (Invitrogen, Carlsbad, CA) containing a beta-lactamase reporter gene under the control of a UAS response element was used to screen the Tox21 10K compound library. The cytotoxicity of the Tox21 compound library against the FXR-bla cell line was tested in parallel by measuring the cell viability using CellTiter-Glo assay in the same wells.
Tox21 Assay Protocol Summary:
FXR-bla cells were dispensed at 5000 cells/5uL/well in 1536-well black wall/clear bottom plates using a Multidrop Combi (Thermo Fisher Scientific, Waltham, MA) dispenser. After the assay plates were incubated at 37 C and 5% CO2 for 5 h, 23 nL of compounds dissolved in DMSO, positive controls or DMSO only was transferred to the assay plate by a Pintool station (Kalypsys, San Diego, CA), followed by addition of 1 uL Chenodeoxycholic acid (50 uM, final concentration in the wells). The assay plates were incubated at 37C for 16 h. After 1 uL of LiveBLAzerTM B/G FRET substrate was added using a Bioraptr Flying Reagent Dispenser (FRD) workstation (Beckman Coulter, Indianapolis, IN), the plates were incubated at room temperature for 2 h, and fluorescence intensity was measured by an Envision plate reader (PerkinElmer, Shelton, CT). For cell viability readout that measures cytotoxicity, 4uL/well of CellTiter-Glo reagent was added into the assay plates using a Bioraptr FRD. After 30 min incubation at room temperature, the luminescence intensity in the plates was measured using a ViewLux plate reader (PerkinElmer).
% is set by controls: 0 for no effect and ±100 for the full control effect.

Structure (SMILES)	activity change, negative = cytotoxicity
CCCCCCCCSCC	19%
C=C(C)C(=O)OCCN(CC)CC	-1.62%
CCOC(=O)/C=C/c1ccccc1	-7.43%
CC1=C(C(=O)O)N2C(=O)[C@@H](NC(=O)[C@H](N)c3ccc(O)cc3)[C@H]2SC1	16.5%
Nc1ccc2cc(S(=O)(=O)O)cc(O)c2c1	-2.99%
Nc1ccc([N+](=O)[O-])c(N)c1	3.67%
C=CC(OCC)OCC	-0.781%
CCOCCOC(=O)/C=C/c1ccc(OC)cc1	15.5%
CC1COc2ccccc2N1 (stereo not given)	9.52%
Cc1ccc(S(=O)(=O)O)c(C)c1	-11%
CCCCCCCCOS(=O)(=O)O	-8.36%
C=C(C)C(=O)OCCNC(C)(C)C	-12.5%
CCCCCCCCCCl	-2.43% [at 81.1 µM]
CC(C)CCCC(C)(C)O	0.43%
CC(C)(C)c1n[nH]c(=S)n(N)c1=O	1.97%
CC(C)C[C@H](NC(=O)CNC(=O)[C@H](Cc1ccc(O)cc1)NC(=O)[C@H](CO)NC(=O)[C@H](Cc1c[nH]c2ccccc12)NC(=O)[C@H](Cc1cnc[nH]1)NC(=O)[C@@H]1CCC(=O)N1)C(=O)N[C@@H](CCCN=C(N)N)C(=O)N1CCC[C@H]1C(=O)NCC(N)=O (stereo in doubt)	12.4%
C=C(C)C1CCC(C)(O)CC1 (stereo not given)	4.27%
OCCCCC(O)CO (stereo not given)	0.469%
COc1cc(NS(=O)(=O)c2ccc(N)cc2)nc(OC)n1	9.76%
C[C@@H](Oc1ccc(CNC(=O)c2cccnc2Oc2ccc3c(c2)OCO3)c(F)c1)C(=O)O	4.1%

Structure (SMILES)	activity change, negative = cytotoxicity
C#CC(C)N(C)C(=O)Nc1ccc(Cl)cc1 (stereo not given)	-18.4%
O=C(O)c1cc(Cl)cc([N+](=O)[O-])c1Cl	4.86%
CCCCCCCCCC(C)=O	-7.61% [at 81.1 µM]
O=C(O)C(=O)Cc1ccccc1	20.2%
CCOc1cc(NC(C)=O)ccc1C(=O)OC	6.51%
OC[C@H](Cc1cccc(O)c1)[C@H](CO)Cc1cccc(O)c1	-0.785% [at 81.1 µM]
CC(C)C(=O)OCc1cccc(OC(=O)[C@@H]2N3C(=O)[C@@H](NC(=O)Cc4ccccc4)[C@H]3SC2(C)C)c1	0.126%
CC(C)(C)c1nnc(NS(=O)(=O)c2ccc(N)cc2)s1	8.62%
CCC(C=O)CC	12.2% [at 81.1 µM]
CNC(=O)[C@H]1O[C@@H](n2cnc3c(NCc4cc(Cl)ccc4OCc4cc(C)no4)ncnc32)[C@H](O)[C@@H]1N	-7.21%
CCCOC(=O)C(C)O (stereo not given)	0.221% [at 81.1 µM]
O=C(OCC(O)CO)c1ccccc1Nc1ccnc2c(C(F)(F)F)cccc12 (stereo not given)	-13.6%
Cc1cc(NC(=O)C2=C(O)c3ccccc3S(=O)(=O)N2C)no1	-15.8%
CCCCNC1CC(C)(C)NC(C)(C)C1	14.9%
O=S(=O)(O)c1cc(O)c2ccc(Nc3ccccc3)cc2c1	-8.58%
CC(=C(CCOC(=O)C(C)C)SSC(CCOC(=O)C(C)C)=C(C)N(C=O)Cc1cnc(C)nc1N)N(C=O)Cc1cnc(C)nc1N	5.13%
CC(=O)NCc1c(I)c(NC(C)=O)c(I)c(C(=O)O)c1I	-2.47%
CNS(=O)(=O)CCc1ccc2[nH]cc(C3CCN(C)CC3)c2c1	2.2%
Nc1ccc(S(=O)(=O)Nc2ccc(Cl)nn2)cc1	-1.63%
CC(COC(C)(C)C)OCCCO (stereo not given)	-14.2%
